Laboratory results: PubChem BioAssay AID686978 (National Center for Advancing Translational Sciences (NCATS), 2013)
Screen size: about 420,000 compounds; about 64,000 (15%) were called active. Not shown: some 27% with an inconclusive outcome. The call rests on the fitted dose curve; in most records, active means well fitted inhibition curve with a large enough effect; inconclusive means small, poorly fitted or top-dose-only effect; inactive means flat fitted curve, though single readings scatter. Not all results are given here.

Test: qHTS for Inhibitors of human tyrosyl-DNA phosphodiesterase 1 (TDP1): qHTS in cells in absence of CPT; further: nearly all actives have a fitted effect of over 55% in size
Conditions: DT40 Tdp1-/- hTDP1 cells, no CPT, ATP luminescence, 48 h; activity change, negative = growth inhibition: at 46.2 µM (top of the series)
In short: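 Luminescent ATP content (CellTiter-Glo) served as the growth readout. Knockout chicken DT40 cells expressing human TDP1 were exposed to compounds without camptothecin for a minimum 48 hr at 37 °C.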
On the % scale 0 is the no-effect control and ±100 the full control effect; potency means the concentration at half of the fitted maximal effect.

Compound	activity change, negative = growth inhibition	Potency
COC(=O)c1cc(OCC(=O)NC2CCCc3ccccc32)cc(C(=O)OC)c1 (stereo not drawn)	-6.64% (inactive)	–
O=C(O)CCSc1nnc(-c2ccccc2)n1-c1ccccc1	-12.5% (inactive)	–
C=CCSc1nnc(Cn2c(=O)sc3ccccc32)n1C	10.5% (inactive)	–
O=C(O)Cc1ccc(NC(=O)c2cccs2)cc1	-24.9% (inactive)	–
ClC1(Cl)CC1CSc1ncn[nH]1 (stereo not drawn)	12.6% (inactive)	–
O=C(NNS(=O)(=O)c1ccc(F)cc1)C1CCCCC1	-11.3% (inactive)	–
CCN(CC)CCn1c(N)c(S(=O)(=O)c2ccccc2)c2nc3ccccc3nc21	–	18.4 µM (active)
COc1ccc(C(=O)Nc2cccc(S(C)(=O)=O)c2)cc1	–	23.1 µM (active)
Oc1ccc(-c2nnc(Nc3ccccc3)c3ccccc23)cc1	13.6% (inactive)	–
NC(=O)c1cc(S(=O)(=O)NCCCc2ccco2)cs1	–	8.2 µM (active)
CC1(C)c2[nH]c3ccccc3c2C[C@H]2C(=O)N(N)CC(=O)N21	-2.67% (inactive)	–
O=C(O)CCCN1C(=O)c2ccccc2Sc2ncccc21	10.6% (inactive)	–
Cn1cc(S(=O)(=O)Nc2ccc(Cl)cc2Cl)c(=O)n(C)c1=O	-8.43% (inactive)	–
Cc1cc(Nc2cccc(F)c2)n2ncnc2n1	-1.84% (inactive)	–
Clc1cccc[n+]1CCCC[n+]1ccccc1Cl	-8.35% (inactive)	–
Cc1ccn2c(Nc3ccc4c(c3)OCCO4)c(-c3ccc(C)s3)nc2c1	-9.21% (inactive)	–
CC(C)(C)c1ccc(/C=C/C(=O)NCCCn2ccnc2)cc1	–	16.4 µM (active)
Cc1ccc(-n2c(C)nnc2SCC(=O)NC2CC2)cc1	0.716% (inactive)	–
COc1cc(C(C)=O)ccc1OC(=O)CN1C(=O)c2ccccc2C1=O	-26% (inactive)	–
COC(=O)c1nc(NC(=O)c2ccccc2)n[nH]1	-12.7% (inactive)	–
CCc1c(C)sc(NC(=O)OC)c1C(=O)N1CCOCC1	-12.6% (inactive)	–
CC(=O)Nc1cccc(Nc2nc(-c3cccs3)nc3ccccc23)c1	–	8.2 µM (active)

Compound	activity change, negative = growth inhibition	Potency
COc1ccc(CNC(=O)C(NS(=O)(=O)c2cccc3nsnc23)C(C)C)cc1 (stereo not drawn)	0.675% (inactive)	–
O=C(NN1C(=O)C2C3C=CC(O3)C2C1=O)c1ccncc1 (stereo not drawn)	3.7% (inactive)	–
O=C(O)c1ccccc1Cc1ccc(F)c2ccccc12	3.98% (inactive)	–
O=S(=O)(O)CCN1CCOCC1	-6.34% (inactive)	–
O=C(c1nnc(-c2ccc(Cl)cc2)o1)C1CCCC1	-0.7% (inactive)	–
O=C(CCNS(=O)(=O)c1ccccc1C(F)(F)F)NCc1ccc2c(c1)OCO2	-0.322% (inactive)	–
COC(=O)C(C)Oc1ccc2c(c1)O/C(=C\c1cccc(Br)c1)C2=O (stereo not drawn)	-24.3% (inactive)	–
CCOc1ccc(/C=N\NC(=O)c2c(C)nc3cc(C)ccn23)cc1	-19% (inactive)	–
CCOc1ccc(CN2CCN(Cc3ccon3)CC2CCO)cc1 (stereo not drawn)	-4.58% (inactive)	–
O=C(COc1ccc(F)cc1)N(CC1=CCS(=O)(=O)C1)c1ccccc1	-26.4% (inactive)	–
CC(=O)CCC(=O)c1ccc2ccccc2c1	-2.51% (inactive)	–
COc1cc(/C=C(/NC(=O)c2ccc(Cl)cc2Cl)C(=O)O)cc(OC)c1OC	-3.62% (inactive)	–
O=C(CN1CCSCC1)N/N=C/c1ccc(F)cc1	-12.8% (inactive)	–
CCOC(=O)[C@H]1[C@H]2COc3ccccc3[C@@H]2N2C(=O)CN(Cc3ccccc3)C(=O)[C@@]12C	-21.1% (inactive)	–
CN(C(=O)c1cccc(NC(=O)Cc2ccc(NC(=O)C3CCCN(C(=O)C4CCCC4)C3)cc2)c1)C1CCC1 (stereo not drawn)	–	20.6 µM (active)
CCc1c(C)sc(NC(=O)C2c3ccccc3Oc3ccccc32)c1C(=O)OC(C)C	0.406% (inactive)	–
Cc1ccc(Cc2c(-c3ccco3)nc3ccc(Cl)cn23)cc1	–	11.6 µM (active)
Oc1ccc(CN2CCN(c3ncccn3)CC2)cc1	0.422% (inactive)	–
CCOC(=O)C1=C(c2ccc(OC)cc2)C(=O)c2ccccc2C1=O	–	1.46 µM (active)
CN=C1SC(CC(=O)Nc2ccc(C(=O)O)cc2)C(=O)N1C (stereo not drawn)	-12% (inactive)	–
O=C(NCCCN1CCOCC1)c1cn(-c2ccccc2)nc1-c1ccc(F)cc1	-5.56% (inactive)	–
O=C(NC(Nc1nc2ccc([N+](=O)[O-])cc2s1)(C(F)(F)F)C(F)(F)F)c1ccccc1	–	0.461 µM (active)

Compound	activity change, negative = growth inhibition	Potency
O=C(O)CC(c1ccccc1)n1cnnn1 (stereo not drawn)	-13.6% (inactive)	–
Cc1ccc(C(=O)O)c(NC=O)c1OCc1ccccc1	34.4% (inactive)	–
Cc1ccc(N2C(=O)C3C4C=CC(CC4)C3C2=O)cc1Br (stereo not drawn)	-0.847% (inactive)	–
CCNC(=O)c1cc2n(n1)CCCN(Cc1ccc(C)cc1)C2=O	-21.3% (inactive)	–
COc1ccc(C(C#N)(CC(=O)O)c2cnccn2)cc1OC (stereo not drawn)	2% (inactive)	–
Cc1ccn2c(=O)nc(SCC(=O)NCc3ccc4c(c3)OCO4)nc2c1	-45.9% (inactive)	–
CCN(C(=O)COC(=O)c1c(C)nn(-c2ccccc2)c1Cl)c1c(N)n(Cc2ccccc2)c(=O)[nH]c1=O	18.7% (inactive)	–
CC(NC(=O)COc1cccnc1[N+](=O)[O-])c1ccc(Cl)cc1Cl (stereo not drawn)	-2.29% (inactive)	–
Cc1nnc(SCC(=O)N2CCc3ccccc32)n1-c1ccccc1	-15.9% (inactive)	–
Cc1oc2c(c1C(=O)Nc1ccc(F)c(F)c1)C1=NCCN1C=N2	-28.4% (inactive)	–
O=C(CN1CCOCC1)Nc1c(Cl)cc(Cl)cc1Cl	10.4% (inactive)	–
COCCCNS(=O)(=O)c1cccc(S(=O)(=O)c2cccc(S(=O)(=O)NCCCOC)c2)c1	-19.7% (inactive)	–
COc1ccc(S(=O)(=O)N(C)C[C@@H]2Oc3ccc(NS(=O)(=O)c4cn(C)cn4)cc3C(=O)N([C@@H](C)CO)C[C@@H]2C)cc1	2.75% (inactive)	–
O=C(NC1=NCCS1)[C@H](Cc1ccccc1)N1C(=O)c2ccccc2C1=O	-17.9% (inactive)	–
CCOC(=O)c1c(C)oc2nc(C)nc(N(CC(C)C)CC(C)C)c12	–	16.4 µM (active)
Cc1nnc(C(=O)NC(C)(C)c2nc(C(=O)NCc3ccc(F)cc3)c(O)c(=O)n2C)o1	-28.7% (inactive)	–
COC(=O)[C@]1(C)CCC[C@@]2(C)C3CC[C@]4(OC(C)=O)C[C@@]3(CCC21)CC4=NO (stereo partly drawn)	–	16.4 µM (active)
Cc1cccn2c(=O)nc(SCC(=O)NCc3ccccc3Cl)nc12	-1.53% (inactive)	–
COC(=O)c1cnn2c(C(F)(F)F)cc(-c3ccco3)nc12	-7.72% (inactive)	–
CC1(C)Oc2ccc3ccc(=O)oc3c2/C(=N/O)C1=O	8.39% (inactive)	–
O=C(NC12CC3CC(CC(C3)C1)C2)N1CCCC(CO)C1 (stereo not drawn)	-5.39% (inactive)	–
CCOc1ccc(/C=N/Nc2nncc(-c3ccccc3)n2)cc1OC	–	14.6 µM (active)

Compound	activity change, negative = growth inhibition	Potency
COc1ccc(/C=C2/CCCc3ccccc3C2=O)cc1	–	5.8 µM (active)
Cc1ccc(-n2c(SCC(=O)Nc3ccc4c(c3)OCO4)nnc2-c2ccccn2)cc1	-12.9% (inactive)	–
Nc1ccc(-c2nnc(-c3ccccc3)o2)cc1	-8.88% (inactive)	–
CCc1cc2c(=O)n(-c3ccccc3)c(SCC(=O)O)nc2s1	4.2% (inactive)	–
C=C(C)C1CC=C(C)/C(=N/NC(=O)CCCNc2cccc(C)c2)C1 (stereo not drawn)	6.81% (inactive)	–
COc1cc(NC(=O)c2cc3ccc4cccnc4c3[nH]2)cc(OC)c1OC	-8.52% (inactive)	–
O=C(c1cccc(-n2cccc2)c1)N1CCN(S(=O)(=O)c2ccc(F)cc2)CC1	4.26% (inactive)	–
Cc1nc(-c2ccccc2)sc1C(=O)/C=C/c1ccccc1	–	18.4 µM (active)
CCOC(=O)c1c(NC(=O)C2CCN(S(=O)(=O)c3ccc(Cl)cc3)CC2)sc2c1CCCC2	-25.2% (inactive)	–
Cc1ccc(N/N=C2\COC(C)(C)CC2=O)cc1	3.82% (inactive)	–
Oc1ccc(/C=N/N(Cc2ccccc2)c2ccccc2)cc1	0.739% (inactive)	–
CCCc1nc2sc3c(c2c(=O)n1NC(=O)CCCl)CCCC3	–	29.1 µM (active)
Cc1ccc(OCC(=O)Oc2ccccc2[N+](=O)[O-])cc1	0.798% (inactive)	–
COC(CNC(=O)c1ccc2c(c1)ncn2-c1cc(C)cc(C)c1)OC	-14.3% (inactive)	–
Cc1cccc(N2CCN(S(=O)(=O)c3ccc(-c4cc(C)no4)s3)CC2C)c1 (stereo not drawn)	21.2% (inactive)	–
CCN(CC(=O)NC(=O)NCc1ccccc1)Cc1nc2ccccc2c(=O)[nH]1	-25.3% (inactive)	–
OC(c1ccccc1)(c1ccccc1)C1CCN(CCCOc2ccccc2)CC1	–	16.4 µM (active)
O=c1c(-c2ccc(Cl)cc2)[n+]([O-])c2ccccc2n1OCc1nc2ccccc2[nH]1	–	inactive
Cc1ccc(S(=O)(=O)NC(C(=O)N2CCOCCOCCOCCOCC2)c2ccccc2)cc1 (stereo not drawn)	-13.9% (inactive)	–
c1ccc(-c2c[nH]c(-c3ccccc3)c2)cc1	-2.86% (inactive)	–
CCOC(=O)c1c(NC(=O)/C=C/c2ccco2)sc(C)c1C	-22.1% (inactive)	–
CCOC(=O)CSC1=N/C(=C/c2ccc(-n3cncn3)cc2)C(=O)N1C(C)=O	–	11.6 µM (active)

Compound	activity change, negative = growth inhibition	Potency
CNS(=O)(=O)c1cccc(C(=O)OCC(=O)N2c3ccccc3NC(=O)C2(C)C)c1	-12.8% (inactive)	–
O=C(Nc1ccccc1C(=O)O)c1cc(S(=O)(=O)N2CCCCC2)cs1	-9.19% (inactive)	–
COC(=O)CSc1nc2ccccc2c(=O)n1Cc1ccccc1	-18.6% (inactive)	–
O=C(CCS(=O)(=O)c1cc(Br)cc2c1N(C(=O)C1CC1)CC2)Nc1ccc(C(F)(F)F)cc1	-6.43% (inactive)	–
CN(C)C(=S)Nc1ccc(Br)cc1Cl	4.16% (inactive)	–
COCCN(C(=O)CC1CCCCC1)c1c(N)n(CC(C)C)c(=O)[nH]c1=O	0.685% (inactive)	–
CC/C(=N\O)C(C)(C)/[N+]([O-])=C/c1ccc(Br)cc1	0.798% (inactive)	–
CCc1nc2ccc(C(=O)N3CCC(O)(Cc4ccccc4)CC3)cn2c1N(C)C(=O)Cc1ccccc1	-26.2% (inactive)	–
O=C(CN1C(=O)NC2(CCCCCCC2)C1=O)NCc1ccc(F)cc1	-0.899% (inactive)	–
CC1O[C@H](OC2C(COC3OC(CO)C(O)[C@H](O)C3O)OC(OC3CC[C@]4(C)C(CC[C@@]5(C)[C@@H]4C=C[C@]46OC[C@@]7(CCC(C)(C)C[C@H]74)C(O)C[C@@]56C)C3(C)C)C(O)C2O)C(O)C(O)C1O (stereo partly drawn)	7.51% (inactive)	–
N#Cc1c(N)nc2c3c(sc(=N)c2c1N)NC(=O)CC3c1ccccc1Cl (stereo not drawn)	–	13 µM (active)
Cc1ccc(Cl)cc1NC(=O)C(C)n1nnc2sc(-c3ccccc3)cc2c1=O (stereo not drawn)	-17.6% (inactive)	–
CC(=O)NCCC(=O)Nc1cc(S(=O)(=O)N2CCOCC2)ccc1N1CCOCC1	4.67% (inactive)	–
Cc1nnc(NC(=O)/C=C/c2ccco2)s1	-3.69% (inactive)	–
CCN(CC(=O)NCc1cccs1)S(=O)(=O)c1ccc(NC(C)=O)cc1	-24.5% (inactive)	–
CC(OC(=O)/C=C/c1ccccc1)C(=O)NC1CCCCC1C (stereo not drawn)	6.75% (inactive)	–
O=C(Nc1ccc(N2CCOCC2)c(Cl)c1)c1ccc(S(=O)(=O)N2CCOCC2)cc1	–	14.6 µM (active)
O=C(O)CCCn1c(=O)c2cccn2c2ccc(F)cc21	–	7.31 µM (active)
CCOC(=O)C(=CNNc1ccsc1C(=O)OC)C(=O)OCC	–	10.3 µM (active)
COc1ccc2c(c1OC)C(=O)N(c1ncn[nH]1)C2	-0.222% (inactive)	–
